Structures can show the parent of a compound that is named as a salt.
Tested on: Saccharomyces cerevisiae BY4741 SeMeCo community
Assay: z-score of subpopulation abundance vs DMSO median, subpopulation auxotrophic for L; higher = larger share of this subpopulation than in DMSO controls
Conditions: 10 µM; 24 h; SM minimal medium; subpopulation (auxotrophy): L
Protocol: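 Fluorescent four-plasmid SeMeCo (self-establishing metabolically cooperating S. cerevisiae BY4741 community; plasmids pH-mRuby2, pL-mWasabi, pU-eCFP, pM-TagRFP657) was grown 24 h in minimal SM medium with each Selleck FDA-approved drug at 10 µM in 384-well plates. Cells were fixed and imaged by high-content confocal microscopy. For each auxotrophic subpopulation (and the prototroph), a z-score gives the deviation from the DMSO vehicle-control population median.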

Compound | z-score of subpopulation abundance
CCNC(=O)[C@@H]1CCCN1C(=O)[C@H](CCCNC(=N)N)NC(=O)[C@H](CC(C)C)NC(=O)[C@@H](CC(C)C)NC(=O)[C@H](Cc1ccc(O)cc1)NC(=O)[C@H](CO)NC(=O)[C@H](Cc1c[nH]c2ccccc12)NC(=O)[C@H](Cc1c[nH]cn1)NC(=O)[C@@H]1CCC(=O)N1 [Leuprolide Acetate] | 0.44
CCN1CCN(C(=O)N[C@@H](C(=O)N[C@@H]2C(=O)N3C(C(=O)O)=C(CSc4nnnn4C)CS[C@H]23)c2ccc(O)cc2)C(=O)C1=O [Cefoperazone] | 0.4
O=C(CCCN1CCN(c2ccccn2)CC1)c1ccc(F)cc1 [Azaperone] | 0.29
O=C(NCCO[N+](=O)[O-])c1cccnc1 [Nicorandil] | 0.07
Cc1c(C(N)=O)cc([N+](=O)[O-])cc1[N+](=O)[O-] [Dinitolmide] | 0.45
CC1=CC[C@@](O)(C(C)C)CC1 [Terpinen-4-ol] | 0.37
CC1(C)S[C@@H]2[C@H](NC(=O)COc3ccccc3)C(=O)N2[C@H]1C(=O)O [Penicillin V potassium salt] | -1.58
COc1ccnc(C[S+]([O-])c2nc3cc(OC(F)F)ccc3[nH]2)c1OC (stereo not given) [Pantoprazole sodium] | -0.4
COc1cccc2c1C(=O)c1c(O)c3c(c(O)c1C2=O)C[C@@](O)(C(=O)CO)C[C@@H]3O[C@H]1C[C@H](N)[C@H](O[C@@H]2CCCCO2)[C@H](C)O1 [Pirarubicin] | 0.11
COc1ccc2c3c1O[C@H]1C[C@@H](O)C=C[C@@]31CCN(C)C2 [Galanthamine] | 0.78
Cc1ccc(C(=O)C(C)CN2CCCCC2)cc1 (stereo not given) [Tolperisone HCl] | -0.42
CO/N=C(\C(=O)N[C@@H]1C(=O)N2C(C(=O)O)=C(CSc3nc(C)c(CC(=O)O)s3)CS[C@H]12)c1csc(N)n1 [Cefodizime Sodium] | -0.39
Nc1ccc(S(=O)(=O)Nc2ccccn2)cc1 [Sulfapyridine] | -0.23
COc1ccccc1N1CCN(CCCNc2cc(=O)n(C)c(=O)n2C)CC1 [Urapidil HCl] | -1
CS(=O)(=O)c1ccc([C@@H](O)[C@@H](CF)NC(=O)C(Cl)Cl)cc1 [Florfenicol] | -0.16
NCc1ccccc1CC(=O)N[C@@H]1C(=O)N2C(C(=O)O)=C(CSc3nnnn3CC(=O)O)CS[C@H]12 [Ceforanide] | 2.29
COc1cc(NS(=O)(=O)c2ccc(N)cc2)nc(OC)n1 [SulfadiMethoxine sodium] | -0.99
CONC(=O)Nc1ccc(-c2sc3c(c2CN(C)C)c(=O)n(-c2ccc(OC)nn2)c(=O)n3Cc2c(F)cccc2F)cc1 [Relugolix] | 0.15
C[C@](N)(Cc1ccc(O)c(O)c1)C(=O)O [Methyldopa] | -0.9
CCCCCCCCN=C(N)NC(N)=NCc1ccc(Cl)c(Cl)c1 [Olanexidine Hydrochloride semihydrate] | -3.44

Compound | z-score of subpopulation abundance
CCC(C)n1ncn(-c2ccc(N3CCN(c4ccc(OCC5COC(Cn6cncn6)(c6ccc(Cl)cc6Cl)O5)cc4)CC3)cc2)c1=O (stereo not given) [Itraconazole] | 0.48
CN(C)CCC=C1c2ccccc2C(C)(C)c2ccccc21 [Melitracen hydrochloride] | -0.61
O=C1CN(/N=C/c2ccc(-c3ccc([N+](=O)[O-])cc3)o2)C(=O)N1 [Dantrolene sodium] | 2.03
Nc1ccc(S(N)(=O)=O)cc1 [Sulfanilamide] | -1.4
CN[C@H](CC(C)C)C(=O)N[C@H]1C(=O)N[C@@H](CC(N)=O)C(=O)N[C@H]2C(=O)N[C@H]3C(=O)N[C@H](C(=O)N[C@H](C(=O)O)c4cc(O)cc(O)c4-c4cc3ccc4O)[C@H](O)c3ccc(c(Cl)c3)Oc3cc2cc(c3O[C@@H]2O[C@H](CO)[C@@H](O)[C@H](O)[C@H]2O[C@H]2C[C@](C)(N)[C@H](O)[C@H](C)O2)Oc2ccc(cc2Cl)[C@H]1O [Vancomycin HCl] | -0.67
NC[C@H]1O[C@H](O[C@H]2[C@H](O)[C@@H](O[C@H]3O[C@H](CO)[C@@H](O)[C@H](N)[C@H]3O)[C@H](N)C[C@@H]2N)[C@H](N)C[C@@H]1O [Tobramycin] | -0.45
COc1ccc2cc([C@H](C)C(=O)O)ccc2c1 [Naproxen Sodium] | 0.02
CN1CCN(c2c(F)cc3c(=O)c(C(=O)O)cn4c3c2OCN4C)CC1 [Marbofloxacin] | -1.17
CO[C@@H]1[C@H](OC(=O)/C=C/C=C/C=C/C=C/C(=O)O)CC[C@]2(CO2)[C@H]1[C@@]1(C)O[C@@H]1CC=C(C)C [Fumagillin] | 1.24
O=C1C(=O)c2ccccc2C(O)=C1C1CCC(c2ccc(Cl)cc2)CC1 (stereo not given) [Atovaquone] | 1.54
CN[C@@H]1[C@@H](O[C@H]2O[C@H](CO)[C@@H](N)[C@H](O)[C@H]2O)OC2C[C@@H](N)[C@@H](O[C@H]3[C@H](O)[C@@H](O)[C@H](N)C[C@@H]3N)OC2[C@@H]1O (stereo not given in full) [Apramycin Sulfate] | -0.01
NC[C@@H]1O[C@H](O[C@H]2[C@@H](O)[C@H](O[C@@H]3[C@@H](O)[C@H](N)C[C@H](N)[C@H]3O[C@H]3O[C@H](CO)[C@@H](O)[C@H](O)[C@H]3N)O[C@@H]2CO)[C@H](N)[C@@H](O)[C@@H]1O [Paromomycin Sulfate] | 0.88
CN(C)CC(c1ccc(O)cc1)C1(O)CCCCC1 (stereo not given) [Desvenlafaxine] | -0.35
COc1ccnc(C[S+]([O-])c2nc3cc(-n4cccc4)ccc3[nH]2)c1C (stereo not given) [Ilaprazole] | 2.44
Nc1nc(O)c2ncn(CCC(CO)CO)c2n1 [Penciclovir] | -0.31
Cc1cc(-c2ccc(/N=N/c3ccc4c(S(=O)(=O)O)cc(S(=O)(=O)O)c(N)c4c3O)c(C)c2)ccc1/N=N/c1ccc2c(S(=O)(=O)O)cc(S(=O)(=O)O)c(N)c2c1O [Evans Blue] | -1.65
CN(C)CCC=C1c2ccccc2C=Cc2ccccc21 [Cyclobenzaprine HCl] | -0.14
CC1(C)S[C@@H]2[C@H](NC(=O)Cc3ccccc3)C(=O)N2[C@H]1C(=O)O [Penicillin G Sodium] | -0.1
CCCCOc1ccc(C(=O)CCN2CCCCC2)cc1 [Dyclonine HCl] | 0.13
O=C1NC(=O)C(c2ccccc2)(c2ccccc2)N1 [Phenytoin] | -0.25

Source: the supplement of paper PMC8975748
